Reference: PubChem BioAssay (NCI)
Compounds without any hit were thinned out: in the full panel of roughly 79,000, 15% have a hit. Values without a mark were called inactive. Calls of active or inactive are those of the source. Rule as the data show it: active = growth inhibition above about 70%; inactive = the rest.

Test: NCI Yeast Anticancer Drug Screen. Data for the sgs1 mgt1 strain (AID 161);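 also: 0% = growth of cultures given vehicle only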
Conditions: S. cerevisiae sgs1 mgt1 strain, at 5.0 µM (retest, dose inferred, filed as 0.5), stronger effect = higher value
Method in brief: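 Inhibition of yeast growth, normalised to vehicle-treated controls, is reported for a strain bearing genetic alterations in DNA damage repair.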
For CN(C)CC(CN(C)C)C(=O)c1ccc(Oc2ccc(Cl)c(Cl)c2)cc1, the growth inhibition was 29%.
Compound CN1c2ccccc2C(C)(C)C12C=Cc1cc(O)ccc1O2 (stereo not given) has a growth inhibition of 8%.
Work on CC(C)Cc1ncc(CC(C)C)n(O)c1=O yielded a growth inhibition of 41%.
Work on Nc1ccc(SSc2ccc(N)cc2)cc1 yielded a growth inhibition of 2%.
For N#CCC1CC(=O)c2[nH]c3ccccc3c2C1 (stereo not given), the growth inhibition was -64%.
Compound O=C1c2ccccc2C(=O)c2sccc21 has a growth inhibition of -43%.
CC/C(=C(\CC)c1ccc(O)c(CN(C)C)c1)c1ccc(OC)cc1 showed a growth inhibition of 12%.
O=S(=O)(O)N=Nc1ccc(O)cc1 gave a growth inhibition of 17%.
With O=C1CCSC(=S)N1c1ccc(N=Nc2ccccc2)cc1 the growth inhibition was 20%.
In the case of CC(C)C(=O)NNc1ccccc1, the growth inhibition is reported as 18%.
With O=C(CBr)c1ccc2cc(Br)c3ccccc3c2c1 the growth inhibition was 98% (active).
With O=C1c2cc3c(cc2CC1Br)CCC3 (stereo not given) the growth inhibition was 99% (active).
O=C1NC(=O)N(c2ccc(Cl)c(Cl)c2)C1=O gave a growth inhibition of 0%.
For C[n+]1c(-c2cccc(OCCOCCOc3cccc(-c4c5cc(N)ccc5c5ccc(N)cc5[n+]4C)c3)c2)c2cc(N)ccc2c2ccc(N)cc21, the growth inhibition was 25%.
For N#CC(C#N)C(C#N)c1ccc(Cl)c(Cl)c1 (stereo not given), the growth inhibition was 36%.
Work on CCCCCCCCCCCCOC(=O)C[n+]1cccc(C(=O)Nc2ccc(Cl)cc2)c1 yielded a growth inhibition of 60%.
In the case of CCC(=O)c1ccc2ccc3ccccc3c2c1, the growth inhibition is reported as 4%.
Work on Cc1ccc(S(=O)(=O)NC(=O)CC2CCCCC2)cc1 yielded a growth inhibition of -9%.
For c1ccc(N/N=C(/CC/C(=N\Nc2ccccc2)c2ccccc2)c2ccccc2)cc1, the growth inhibition was -13%.
For Cc1c(N)cc(I)cc1[N+](=O)[O-], the growth inhibition was 0%.

Same assay, conditions: S. cerevisiae sgs1 mgt1 strain, at 50.0 µM (retest, dose inferred, filed as 5.0), stronger effect = higher value
For Nc1nc2c(ccc3ccccc32)s1, the growth inhibition was 54%.
In the case of O=C(O)CCCCC1CCCCC1.[Cu+2], the growth inhibition is reported as 93% (active).
In the case of O=Cc1ccc(O)c2ccccc12, the growth inhibition is reported as 85% (active).
With CC(=Nc1ccc(N(C)C)cc1)c1ccccc1 the growth inhibition was 70% (active).
For C/C(Cl)=N\OC(=O)Nc1ccc(C)cc1, the growth inhibition was 91% (active).
In the case of COC(=O)C1CCC(c2ccccc2)CC1C(=O)OC (stereo not given), the growth inhibition is reported as 12%.
For CCCCNC(=S)NC1C2CC3CC(C2)CC1C3 (stereo not given), the growth inhibition was 90% (active).
CCN(CC)CCOC(=O)CCN1CC2CCC(CC2)C1 showed a growth inhibition of 4%.
In the case of CCOc1ccc(-c2nc3ccc(-c4nc5ccc(N6CCN(C)CC6)cc5[nH]4)cc3[nH]2)cc1, the growth inhibition is reported as 99% (active).
Compound NC(CCC(=O)NC(CS(=O)(=O)O)C(=O)O)C(=O)O (stereo not given) has a growth inhibition of 5%.
For CSc1cc(C(=O)O)nc(N)n1, the growth inhibition was -1%.
With CCN(CC)CCCNc1c(O)cc(C)c2sc3ccccc3c(=O)c12 the growth inhibition was 99% (active).
For C=C1C(=O)OC2C1CC1OC2C(C)CCC/C(C)=C\CCC1(C)O (stereo not given), the growth inhibition was 34%.
In the case of O=C1C=CC2=Nc3ccccc3CCC2=C1, the growth inhibition is reported as 95% (active).
In the case of CC(C)CC(CC(C)C)OP(=O)(O)OC(CC(C)C)CC(C)C, the growth inhibition is reported as 71% (active).
For O=C(O)c1ccccc1Cc1ccc2c(c1)Cc1ccccc1-2, the growth inhibition was 89% (active).
For Nc1c(F)cccc1F, the growth inhibition was 1%.
In the case of COc1cc(OC)c(SSCCCCS(=O)O)c(OC)c1, the growth inhibition is reported as 55%.
For S=C1Nc2cnc3ccccc3c2SC1c1ccccc1 (stereo not given), the growth inhibition was 98% (active).
With CC(C)CCCC(C)[C@H]1CCC(C2C[C@@H](O)[C@@H]3CC(O)[C@@H](O)C[C@]3(CO)C2=O)[C@]1(C)CCO (stereo not given in full) the growth inhibition was 99% (active).
For CN(C)CC(CN(C)C)C(=O)c1ccc(Oc2ccc(Cl)c(Cl)c2)cc1, the growth inhibition was 98% (active).
For CN1c2ccccc2C(C)(C)C12C=Cc1cc(O)ccc1O2 (stereo not given), the growth inhibition was 38%.
In the case of CC(C)Cc1ncc(CC(C)C)n(O)c1=O, the growth inhibition is reported as 97% (active).
In the case of Nc1ccc(SSc2ccc(N)cc2)cc1, the growth inhibition is reported as 97% (active).
In the case of N#CCC1CC(=O)c2[nH]c3ccccc3c2C1 (stereo not given), the growth inhibition is reported as -63%.
In the case of O=C1c2ccccc2C(=O)c2sccc21, the growth inhibition is reported as 62%.
In the case of CC/C(=C(\CC)c1ccc(O)c(CN(C)C)c1)c1ccc(OC)cc1, the growth inhibition is reported as 99% (active).
For O=S(=O)(O)N=Nc1ccc(O)cc1, the growth inhibition was 98% (active).
In the case of O=C1CCSC(=S)N1c1ccc(N=Nc2ccccc2)cc1, the growth inhibition is reported as 94% (active).
In the case of CC(C)C(=O)NNc1ccccc1, the growth inhibition is reported as 70% (active).
In the case of O=C(CBr)c1ccc2cc(Br)c3ccccc3c2c1, the growth inhibition is reported as 95% (active).
In the case of O=C1c2cc3c(cc2CC1Br)CCC3 (stereo not given), the growth inhibition is reported as 99% (active).
In the case of O=C1NC(=O)N(c2ccc(Cl)c(Cl)c2)C1=O, the growth inhibition is reported as 7%.
In the case of C[n+]1c(-c2cccc(OCCOCCOc3cccc(-c4c5cc(N)ccc5c5ccc(N)cc5[n+]4C)c3)c2)c2cc(N)ccc2c2ccc(N)cc21, the growth inhibition is reported as 97% (active).
In the case of N#CC(C#N)C(C#N)c1ccc(Cl)c(Cl)c1 (stereo not given), the growth inhibition is reported as 100% (active).
With CCCCCCCCCCCCOC(=O)C[n+]1cccc(C(=O)Nc2ccc(Cl)cc2)c1 the growth inhibition was 98% (active).
With CCC(=O)c1ccc2ccc3ccccc3c2c1 the growth inhibition was 72% (active).
For Cc1ccc(S(=O)(=O)NC(=O)CC2CCCCC2)cc1, the growth inhibition was 94% (active).
For c1ccc(N/N=C(/CC/C(=N\Nc2ccccc2)c2ccccc2)c2ccccc2)cc1, the growth inhibition was 82% (active).
Work on Cc1c(N)cc(I)cc1[N+](=O)[O-] yielded a growth inhibition of 63%.
